# Assay results published in the supplement of paper PMC8728848.
# The entries come from a sample that favours the strongest signals as a whole.
# How the values were obtained:
# Experiment in all cases: glycan array binding signal (z-score within array); higher = stronger binding
# Conditions in all cases: glycan notation: IUPAC condensed, linker removed
# [1] = biological target: Fuc(a1-2)Gal(b1-3)[Fuc(a1-4)]GlcNAc(b1-2)Man(a1-3)[Fuc(a1-2)Gal(b1-3)[Fuc(a1-4)]GlcNAc(b1-2)Man(a1-3)]Man(b1-4)GlcNAc(b1-4)GlcNAc
# In short: (§1)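 Glycan array data were curated from 3228 arrays in the Consortium for Functional Glycomics database and kept only where the protein sequence was available. Glycan names were converted to IUPAC-condensed notation, and columns mapping to the same glycan were averaged. The binding signal is a within-array Z-score, averaged across arrays of the same protein sequence at different concentrations or buffers and across linkers. Negative Z-scores can be read as non-binding.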
# [2] = biological target: Fuc(a1-2)Gal(b1-4)GlcNAc(b1-2)Man(a1-3)[Fuc(a1-2)Gal(b1-4)GlcNAc(b1-2)Man(a1-6)]Man(b1-4)GlcNAc(b1-4)GlcNAc
# In short: as §1
# [3] = biological target: Fuc(a1-2)Gal(b1-4)GlcNAc(b1-2)Man(a1-3)[Fuc(a1-2)Gal(b1-4)GlcNAc(b1-2)Man(a1-6)]Man(b1-4)GlcNAc(b1-4)[Fuc(a1-6)]GlcNAc
# In short: as §1
# [4] = biological target: Fuc(a1-2)Gal(b1-4)GlcNAc(b1-3)[Fuc(a1-2)Gal(b1-4)GlcNAc(b1-6)]GalNAc
# In short: as §1
# [5] = biological target: Fuc(a1-2)Gal(b1-4)[Fuc(a1-3)]GlcNAc(b1-3)GalNAc
# In short: as §1
# [6] = biological target: Fuc(a1-2)Gal6S(b1-3)GlcNAc
# In short: as §1
# [7] = biological target: Fuc(a1-2)[Gal(a1-3)]Gal(b1-3)GalNAc(b1-3)Gal(a1-4)Gal(b1-4)Glc
# In short: as §1
# [8] = biological target: Fuc(a1-2)[Gal(a1-3)]Gal(b1-4)GlcNAc(b1-2)Man
# In short: as §1
# [9] = biological target: Fuc(a1-2)[GalNAc(a1-3)]Gal(b1-4)GlcNAc(b1-2)Man(a1-3)[Fuc(a1-2)[GalNAc(a1-3)]Gal(b1-4)GlcNAc(b1-2)Man(a1-6)]Man(b1-4)GlcNAc(b1-4)GlcNAc
# In short: as §1
# [10] = biological target: Fuc(a1-3)[Gal3S(b1-4)]Glc
# In short: as §1
# [11] = biological target: Fuc(a1-3)[Gal3S(b1-4)]GlcNAc6S
# In short: as §1
# [12] = biological target: Gal(a1-3)Gal(b1-3)GlcNAc(b1-2)Man(a1-3)[Gal(a1-3)Gal(b1-3)GlcNAc(b1-2)Man(a1-6)]Man(b1-4)GlcNAc(b1-4)GlcNAc
# In short: as §1
# [13] = biological target: Gal(a1-3)Gal(b1-4)GlcNAc(b1-2)Man(a1-3)[Gal(a1-3)Gal(b1-4)GlcNAc(b1-2)Man(a1-6)]Man(b1-4)GlcNAc(b1-4)GlcNAc
# In short: as §1
# [14] = biological target: Gal(a1-3)[Gal(a1-4)]Gal(b1-4)GlcNAc
# In short: as §1
# [15] = biological target: Gal(b1-3)GalNAc(a1-3)[Fuc(a1-2)]Gal(b1-4)Glc
# In short: as §1
# [16] = biological target: Gal(b1-3)GlcNAc(b1-2)Man(a1-3)[Gal(b1-3)GlcNAc(b1-2)Man(a1-6)]Man(b1-4)GlcNAc(b1-4)GlcNAc
# In short: as §1
# [17] = biological target: Gal(b1-3)GlcNAc(b1-3)Gal(b1-4)GlcNAc(b1-2)[Gal(b1-3)GlcNAc(b1-3)Gal(b1-4)GlcNAc(b1-6)]Man(a1-6)[Gal(b1-3)GlcNAc(b1-3)Gal(b1-4)GlcNAc(b1-2)Man(a1-3)]Man(b1-4)GlcNAc(b1-4)[Fuc(a1-6)]GlcNAc
# In short: as §1
# [18] = biological target: Gal(b1-3)GlcNAc(b1-3)Gal(b1-4)GlcNAc(b1-3)Gal(b1-4)GlcNAc(b1-2)[Gal(b1-3)GlcNAc(b1-3)Gal(b1-4)GlcNAc(b1-3)Gal(b1-4)GlcNAc(b1-6)]Man(a1-6)[Gal(b1-3)GlcNAc(b1-3)Gal(b1-4)GlcNAc(b1-3)Gal(b1-4)GlcNAc(b1-2)Man(a1-3)]Man(b1-4)GlcNAc(b1-4)[Fuc(a1-6)]GlcNAc
# In short: as §1
# [19] = biological target: Gal(b1-3)GlcNAc(b1-6)GalNAc
# In short: as §1
# [20] = biological target: Gal(b1-3)[Fuc(a1-4)]GlcNAc(b1-3)Gal(b1-4)[Fuc(a1-3)]GlcNAc
# In short: as §1
# [21] = biological target: Gal(b1-4)GlcNAc(b1-3)Gal(b1-4)GlcNAc(b1-2)[Gal(b1-4)GlcNAc(b1-3)Gal(b1-4)GlcNAc(b1-6)]Man(a1-6)[Gal(b1-4)GlcNAc(b1-3)Gal(b1-4)GlcNAc(b1-2)Man(a1-3)]Man(b1-4)GlcNAc(b1-4)GlcNAc
# In short: as §1
# [22] = biological target: Gal(b1-4)GlcNAc(b1-3)Gal(b1-4)GlcNAc(b1-3)Gal(b1-4)GlcNAc(b1-3)Gal(b1-4)GlcNAc(b1-2)[Gal(b1-4)GlcNAc(b1-3)Gal(b1-4)GlcNAc(b1-3)Gal(b1-4)GlcNAc(b1-3)Gal(b1-4)GlcNAc(b1-6)]Man(a1-6)[Gal(b1-4)GlcNAc(b1-3)Gal(b1-4)GlcNAc(b1-3)Gal(b1-4)GlcNAc(b1-3)Gal(b1-4)GlcNAc(b1-2)Man(a1-3)]Man(b1-4)GlcNAc(b1-4)[Fuc(a1-6)]GlcNAc
# In short: as §1
# [23] = biological target: Gal(b1-4)GlcNAc(b1-3)Gal(b1-4)GlcNAc(b1-3)Gal(b1-4)GlcNAc(b1-3)Gal(b1-4)GlcNAc(b1-3)Gal(b1-4)GlcNAc(b1-2)[Gal(b1-4)GlcNAc(b1-3)Gal(b1-4)GlcNAc(b1-3)Gal(b1-4)GlcNAc(b1-3)Gal(b1-4)GlcNAc(b1-3)Gal(b1-4)GlcNAc(b1-6)]Man(a1-6)[Gal(b1-4)GlcNAc(b1-3)Gal(b1-4)GlcNAc(b1-3)Gal(b1-4)GlcNAc(b1-3)Gal(b1-4)GlcNAc(b1-3)Gal(b1-4)GlcNAc(b1-2)Man(a1-3)]Man(b1-4)GlcNAc(b1-4)[Fuc(a1-6)]GlcNAc
# In short: as §1
# [24] = biological target: Gal(b1-4)GlcNAc(b1-3)Gal(b1-4)GlcNAc(b1-3)GalNAc
# In short: as §1
# [25] = biological target: Gal(b1-4)GlcNAc(b1-6)[Gal(b1-3)]GalNAc
# In short: as §1
# GalNAc(a1-3)Gal = biological target: GalNAc(a1-3)Gal
# In short: as §1
# [26] = biological target: GalNAc(b1-3)Gal(a1-4)Gal(b1-4)GlcNAc
# In short: as §1
# [27] = biological target: GalNAc(b1-3)Gal(a1-6)Gal(b1-4)Glc
# In short: as §1
# GalNAc(b1-4)Gal(b1-4)Glc = biological target: GalNAc(b1-4)Gal(b1-4)Glc
# In short: as §1
# [28] = biological target: GlcNAc(a1-4)Gal(b1-4)GlcNAc(b1-3)Gal(b1-4)GlcNAc
# In short: as §1
binder,measurement,setting,value
PX9961X-pdi-531-24-531 (Parabacteroides distasonis) (protein) DLTEEIHSSVIAENYYNNAGEVMAAMMRPWGHFCGTMQVAQSPWSCNELSSDCAAWPQKGRHGYDNGDWIRLHRHQWIPTDGQVVDAWKKLFEGIGYANNFLTDTENIDFEALQVPMSKAQAQAEMRVYRAYCYWYVMDMFGTAPICEKIGEINPSSKSRAELFAWIEKELNESIPSLSESKTETYGRVSKWGAYALLARLYLNAEIYTGQARWDDCIAACDELAKGGFALDKKWNDTFRADNDKRSTEIIWSIVYDEVYAKGMGWYQRWLHYAHQTGWDLQSGPWNGLVTQPTFYDSFADNDLRKIEGFLIGKQYPRKVDENGNYYYDTTAEPLKGSEEYNGQDLVFVNYIKSMTEGEENSGARSIKYEIQPGTTGDMNNDWVMFRYSEVIYNKAEALMRKNGGKATQEVVDMINSVRQRSFKAEDWEKAKYTTATLTMDEFLAEKGREFAFEGIRRTDLVRFNKFVTTSWWDKTASNEPKRNIFPIPQRQLDANANLSPNEANSLF,glycan array binding signal (z-score),[1],0.026
same,glycan array binding signal (z-score),[2],1.28
same,glycan array binding signal (z-score),[3],-0.118
same,glycan array binding signal (z-score),[4],-0.351
same,glycan array binding signal (z-score),[5],0.289
same,glycan array binding signal (z-score),[6],-0.189
same,glycan array binding signal (z-score),[7],-0.567
same,glycan array binding signal (z-score),[8],-0.156
same,glycan array binding signal (z-score),[9],0.31
same,glycan array binding signal (z-score),[10],0.374
same,glycan array binding signal (z-score),[11],-0.332
same,glycan array binding signal (z-score),[12],3.82
same,glycan array binding signal (z-score),[13],0.935
same,glycan array binding signal (z-score),[14],7.26
same,glycan array binding signal (z-score),[15],0.221
same,glycan array binding signal (z-score),[16],4.29
same,glycan array binding signal (z-score),[17],3.82
same,glycan array binding signal (z-score),[18],7.05
same,glycan array binding signal (z-score),[19],1.52
same,glycan array binding signal (z-score),[20],-0.466
same,glycan array binding signal (z-score),[21],2.17
same,glycan array binding signal (z-score),[22],3.6
same,glycan array binding signal (z-score),[23],3.41
same,glycan array binding signal (z-score),[24],0.788
same,glycan array binding signal (z-score),[25],-0.374
same,glycan array binding signal (z-score),GalNAc(a1-3)Gal,0.96
same,glycan array binding signal (z-score),[26],-0.236
same,glycan array binding signal (z-score),[27],2.61
same,glycan array binding signal (z-score),GalNAc(b1-4)Gal(b1-4)Glc,-0.106
same,glycan array binding signal (z-score),[28],-0.352
